# Rows were chosen to be rich in hits. Some 1.4% of all compounds tested hit in one or more screens of this group.
# AID504770: growth inhibition of E. coli YBA685, primary screen, V. cholerae RctB inhibitors; E. coli YBA685 rctB-dependent plasmid, OD600 growth, 3 h; stronger effect = lower value; z-score (no concentration beside the values); 130,000 compounds, 0.27% hits; AID 504770, 2011; in the data active = z-score below about -2, passing the limit was not always enough
# Polio RdRp inh: poliovirus RdRp elongation inhibitors, primary screen, biochemical, fluorescence polarization, total intensity | AID 588519, 2011 | 150,000 compounds, 0.66% hits | poliovirus polymerase elongation; stronger effect = lower value | % elongation, % (compound at 16.7 µg/mL) | Genome polyprotein (Poliovirus type 1 (strain Mahoney)), P03300; in the data active = % elongation below about 90%
# MenB inh: M. tuberculosis MenB inhibitors, primary screen, biochemical, absorbance; 1,4-dihydroxy-2-naphthoyl-CoA synthase (Mycobacterium tuberculosis (strain ATCC 25618 / …; MenB enzyme assay, absorbance read-out; inhibition, % (test concentration not listed); 100,000 compounds, 0.43% hits; AID 540299, 2011; in the data active = inhibition above about 21%, passing the limit was not always enough
# Target sequence (P9WNP5 whole entry, looked up): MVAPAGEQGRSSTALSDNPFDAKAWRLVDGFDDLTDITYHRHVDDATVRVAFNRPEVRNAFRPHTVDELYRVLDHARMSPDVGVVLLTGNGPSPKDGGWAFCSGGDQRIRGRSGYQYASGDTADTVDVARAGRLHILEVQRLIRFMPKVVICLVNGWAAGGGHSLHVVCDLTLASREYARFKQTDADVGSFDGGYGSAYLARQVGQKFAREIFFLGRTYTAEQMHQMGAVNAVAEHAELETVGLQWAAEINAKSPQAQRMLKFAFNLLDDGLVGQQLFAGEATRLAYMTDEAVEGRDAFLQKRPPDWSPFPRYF
# Mtb MbtI inh: MbtI salicylate synthase inhibitors, primary screen, biochemical, fluorescence intensity. purified MbtI enzyme, fluorescence intensity read-out. P9WFX0. inhibition, % (test concentration not listed). AID 493033, 2011. 100,000 compounds, 0.89% hits; in the data active = inhibition mostly above about 56%, no sharp cut-off; inactive = mostly below about 77%
# * = called active by the depositor; nt = no result shown; ! = not confirmed by another sample.
SMILES,AID504770,Polio RdRp inh,MenB inh,Mtb MbtI inh
N#CC(C#N)=NNc1ccc(SC(F)F)cc1,-3.4*,95,-259,18
O=C1C=CC(=O)N1CCc1ccccc1,-1.6,102,nt,93*
COc1ccc(Cn2c(=O)c3ccccc3n3c(-c4ccccc4O)nnc23)cc1,1.1,106,-13,-12
CC(C)(C)c1cs/c(=N/c2ccccn2)n1-c1ccc(Cl)cc1,0.35,102,-6,-11
Cn1ccnc1P(=S)(c1nccn1C)N1CCOCC1,-0.2,80*,-1,87*
COc1ccc(OC)c(N2C(=O)C=CC2=O)c1,1.4,99,nt,97*
O=C1NC(=S)NC(=O)C1=C/C=C/c1ccco1,0.8,72*,-44,62
CSCc1nc2sc(C(=O)NC3CC3)c(C)c2c(=O)[nH]1,-0.2,105,-15,-39
CN(C)CCN(C(=O)Cc1ccccc1)c1nc2cc3c(cc2s1)OCCO3,-2.3*,101,-29,11
COc1cccc(C(=O)NC(C)C2CC3CCC2C3)c1OC (stereo not drawn),0.6,102,nt,3
O=C(Cn1cnc2ccccc2c1=O)N1CCCCCC1,1.4,100,33*,5
O=C1NC(=O)NC(=C/C=C/c2ccc(-c3ccc(Cl)cc3Cl)o2)N1,1.4,102,-18,57*
CCn1c(O)c(N=NC(N)=S)c2ccccc21,0.05,76*,-66,78
CCCCOc1ccc2nc3c(nc2c1)C(=O)c1ccccc1C3=O,1.8,107,-17,-4
N#CCC(=O)c1ccccc1,0.4,101,nt,-2
Nn1c(C2CC2)n[nH]c1=S,0.15,97,-29,21
CCOC(=O)C(C#N)C(=O)c1ccc(N)cc1 (stereo not drawn),-0.85,80*,26,nt
CCc1ccc(NC(=O)CN(C)S(=O)(=O)c2cccc3cccnc23)cc1,0.75,101,-20,4
COc1ccc2c(c1)CCc1c(C(=O)N3CCCCC3)noc1-2,-0.55,102,-15,11
CCOC(=O)c1cccc(C(=O)Oc2ccc3cc(Br)ccc3c2)n1,-1.4,nt,nt,nt
CN1C(=O)C(=Cc2cccs2)C(=O)N(C)C1=S,-0.75,103,-9,16
CC(C(=O)N1c2ccccc2Sc2ccccc21)N1C(=O)c2ccccc2C1=O (stereo not drawn),0.45,nt,nt,-3
COCCCn1c(=O)c2ccccc2n(CC(N)=O)c1=O,-0.5,101,28*,58
[N-]=[N+]=c1c(=O)ccc2c(=O)c3ccccc3c(=O)c1=2,-6.3*,82*,-45,-3
O=C1C=CC(=O)C(Nc2ccccc2)=C1,-0.2,100,nt,99*
SMILES,AID504770,Polio RdRp inh,MenB inh,Mtb MbtI inh
Cc1cc(O)c(C=O)c2c1C(=O)Oc1c(C)c(O)c3c(c1O2)C(O)OC3=O (stereo not drawn),0.25,66*,7,-33
Cc1ccccc1C(=O)Nc1ccc(-c2nc3ccccc3o2)cc1,0.6,100,2,67
CC(C)Sc1nnc2oc3ccc(S(=O)(=O)N(C)C)cc3n12,-0.3,6.0*,17,14
Clc1ccc(N=c2scc(-c3cccs3)n2CCCN2CCOCC2)cc1,-0.05,101,5,7
CC(=O)Nc1nc(-c2ccccc2)[n+](-c2ccccc2)s1,-0.55,nt,nt,nt
Cc1ccc(NC(=O)CSc2nnc(C)n3c2cc2sccc23)cc1F,-1,101,3,-2
Cc1ccc(-n2c(N)c(C(N)=O)sc2=S)cc1C,-1,98,-12,94*
NC(=O)CSc1nc2ccccc2s1,-0.5,100,-38,82*
O=C(Nc1cccc(Cl)c1)c1c(NC(=O)C(F)(F)F)sc2c1CCCC2,nt,79*,nt,nt
S=c1nc(CNc2ccccc2)[nH][nH]1,-0.8,102,-42,95*
NC(=S)N/N=C/c1ccc(N2CCOCC2)s1,0.25,81,-266,89*
O=C1CC2CCC(CN1)N2CC(=O)Nc1ccc(F)cc1 (stereo not drawn),1.3,101,-26,-9
Cc1cnc(C(=O)N(CC(=O)Nc2cccc(C)c2C)CC2CCCO2)cn1 (stereo not drawn),0.15,101,-11,-5
Cn1nc(CSc2ccc(Cl)cc2)c(CO)c1Cl,0.45,nt,nt,nt
Cc1cc(C(=O)O)c2cc(O)ccc2n1,0.3,99,9,nt
COC(=O)c1ccccc1NC(=O)/C(C#N)=C/c1ccc2noc(-c3ccccc3)c2c1,-0.6,65,4,3
Oc1ccccc1C(=S)N1CCN(C(=S)c2ccccc2O)CC1,-0.45,101,-46,94*
COc1ccccc1CN(C)CCN,-0.6,101,75*,2
O=c1c2ccccc2n2c(=O)[nH]nc2n1Cc1ccc(F)cc1,0.65,98,-6,3
COc1ccc(N2C(=O)CC(Sc3nc4ccccc4c(=O)n3CCO)C2=O)cc1 (stereo not drawn),-2.1*,107,-15,100
Cc1c(-c2cccc(NC(=O)c3cccc(Cl)c3)c2)nc2ncccn12,-0.6,nt,nt,nt
N/C(=N\NS(=O)(=O)c1ccccc1)c1ccccn1,1.1,104,-13,7
COc1ccc(CSc2cccc3cccnc23)cc1,-0.55,105,nt,33
O=C1C2CNC3(C(=O)Nc4ccccc43)C2C(=O)N1Cc1ccccc1 (stereo not drawn),2.4,103,-25,5
CCc1cc(C(=O)O)c(SSc2sc(CC)cc2C(=O)O)s1,-0.45,76*,-19,102*
SMILES,AID504770,Polio RdRp inh,MenB inh,Mtb MbtI inh
CCCCCOc1ccc(C(=O)/C=C/C(=O)O)cc1,1.2,96,18,63*
Cn1c(=O)[nH]c2nncnc2c1=O,-1.7,43*,-152,6
O=C1/C(=C/c2cc3ccccc3o2)CC/C1=C\c1cc2ccccc2o1,-0.15,108,-20,3
O=C(NC1CCCCC1)C1CCN(C(=O)c2ccco2)CC1,-0.05,100,7,-6
CC(=C/C(=O)O)/C=C/c1ccccc1,0.85,102,-23,30
CN1CCC(=NNC(=O)c2ccc3c(c2)NC(=O)C(C)(C)O3)CC1,-0.55,103,-65,-15
Cc1cc(C)c(C)c(S(=O)O)c1C,-0.3,83*,-36,3
CO[C@H]1O[C@H](CO)C(O[C@@H]2OC(C(=O)O)[C@@H](O[C@H]3O[C@H](COS(=O)(=O)O)C(O[C@@H]4OC(C(=O)O)[C@@H](O[C@H]5O[C@H](CO)C(O[C@@H]6OC(C(=O)O)[C@@H](O[C@H]7O[C@H](COS(=O)(=O)O)C(O[C@@H]8OC(C(=O)O)=C[C@H](O)C8OS(=O)(=O)O)[C@H](O)[C@H]7NC(C)=O)[C@H](O)[C@H]6O)[C@H](O)[C@H]5NC(C)=O)[C@H](O)[C@H]4O)[C@H](O)[C@H]3NC(C)=O)[C@H](O)[C@H]2O)[C@H](O)[C@H]1NC(C)=O (stereo partly drawn),0.95,99,-16,-5
CNc1nc(-c2ccccc2)[n+](-c2ccccc2)s1,-0.45,102,nt,100*
Cc1coc2cc3oc(=O)c(CC(=O)O)c(C)c3cc12,2.5,104,-28,-32
CCn1cc(C(=O)Nc2cccc(OC)c2)c2cc(OC)c(OC)cc2c1=O,-1,100,-16,-10
CC1=NN(c2ccccc2)C(=S)/C1=C\N1CCCCC1,0.75,104,-40,98*
O=C(O)CNC(=O)/C=C\c1ccccc1,0.5,100,5,4
